Drawing on PubChem BioAssay (EPA / NIEHS), this text covers AC50 and outcome for 13 molecules.

Inconclusive results are not listed. Calls of active or inactive are those of the source. How the source made its calls, unless noted: active means hit-call score of the fitted dose curve at least 0.9, where 1 is the maximum; inactive means score below 0.9.

The nature of assay [1]: BSK_BT_Bcell_Proliferation: Viability Assessment in the BioMAP Diversity Plus: BT Assay for B cell Proliferation (AID 2284227). Conditions: primary human B cells with PBMC. An outline of the steps:
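Human B cells co-cultured with PBMC were dosed with test chemicals and relative cell number was quantified by SRB staining at 72 h. Cells were fixed in 10% TCA, stained with 0.1% SRB and read at 560 nm. Activity was fitted in the positive direction against DMSO.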

Read-out in assay [2]: Interleukin 6 (IL6), IL6 (gene 3569)
Nature of the assay: BSK_BT_xIL6: BioMAP Diversity Plus: BT Assay for Interleukin 6 (IL6) Biomarker Activity (AID 2284228). The note with it: primary human B cells with PBMC. The method in brief: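 IL-6 secretion measured (Luminex xMAP) in human primary B cell + PBMC co-culture at 24 h of chemical exposure; DMSO served as negative control and activity baseline, with curves fitted for increase.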

Read-out in assay [3]: Interleukin 17A (IL17A), IL17A (gene 3605)
Nature of the assay: BSK_BT_xIL17A: BioMAP Diversity Plus: BT Assay for Interleukin 17A (IL17A) Biomarker Activity (AID 2284229). Conditions: primary human B cells with PBMC. The method in brief: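 Human primary B cells plus PBMC, treated 24 h with chemicals; supernatant IL-17A quantified on Luminex xMAP beads. Gain of signal over DMSO control scored as activity.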

Read-out in assay [4]: Vascular cell adhesion molecule 1 (VCAM1), VCAM1 (gene 7412)
Nature of the assay: BSK_MyoF_VCAM1: BioMAP Diversity Plus: MyoF Assay for Vascular cell adhesion molecule 1 (VCAM1) Biomarker Activity (AID 2284231). The note with it: primary human lung fibroblasts. The method in brief: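 VCAM-1 levels, lung fibroblasts, ELISA, 24 h exposure, increase scored relative to DMSO.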

Read-out in assay [5]: Collagen I, COL1A1 (gene 1277)
Nature of the assay: BSK_MyoF_CollagenI: BioMAP Diversity Plus: MyoF Assay for Collagen I Biomarker Activity (AID 2284238). The note with it: primary human lung fibroblasts. The method in brief:
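Measured by ELISA: Collagen I from human lung fibroblasts 24 h after compound addition, analysed for signal gain with DMSO as baseline; overt toxicity read from SRB staining of parallel cultures at the same time.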

Read-out in assay [6]: Interleukin 17F (IL17F), IL17F (gene 112744)
Nature of the assay: BSK_BT_xIL17F: BioMAP Diversity Plus: BT Assay for Interleukin 17F (IL17F) Biomarker Activity (AID 2284243). The note with it: primary human B cells with PBMC. The method in brief: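 Luminex readout of IL-17F secretion, 24 h; cells: human B cells with PBMC; positive-direction analysis, DMSO control.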

Read-out in assay [7]: Interleukin 2 (IL2), IL2 (gene 3558)
Nature of the assay: BSK_BT_xIL2: BioMAP Diversity Plus: BT Assay for Interleukin 2 (IL2) Biomarker Activity (AID 2284245). The note with it: primary human B cells with PBMC. An outline of the steps:
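Co-cultures of primary human B cells and PBMC are treated with chemical and sampled at 24 h. IL-2 secretion is quantified by Luminex xMAP, with DMSO-treated wells as baseline.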

Read-out in assay [8]: Basic fibroblast growth factor (bFGF), FGF2 (gene 2247)
The assay is described as follows: BSK_MyoF_bFGF: BioMAP Diversity Plus: MyoF Assay for Basic fibroblast growth factor (bFGF) Biomarker Activity (AID 2284246). The note with it: primary human lung fibroblasts. The method in brief:
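Fibroblasts from human lung, 24 h dosing. bFGF by ELISA; gain of signal over DMSO.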

Read-out in assay [9]: Collagen IV, COL4A1 (gene 1282)
The assay is described as follows: BSK_MyoF_CollagenIV: BioMAP Diversity Plus: MyoF Assay for Collagen IV Biomarker Activity (AID 2284247). The note with it: primary human lung fibroblasts. An outline of the steps:
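Lung fibroblasts (human primary) treated with chemicals were assayed after 24 h for Collagen IV using an ELISA, with DMSO serving as negative control and baseline for a positive-direction fit.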

Read-out in assay [10]: Plasminogen activator inhibitor-1 (PAI1), SERPINE1 (gene 5054)
The assay is described as follows: BSK_MyoF_PAI1: BioMAP Diversity Plus: MyoF Assay for Plasminogen activator inhibitor-1 (PAI1) Biomarker Activity (AID 2284256).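 On outcome: PAI-1 protein level measured by ELISA in fibroblast cultures; PAI-1 read 24 h after compound addition.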 The note with it: primary human lung fibroblasts. The method in brief:
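In this multiplexed primary-cell system, fibroblasts from human lung received compound for 24 h before ELISA detection of PAI-1; overt toxicity was checked by SRB (0.1%, TCA-fixed, 560 nm) in parallel wells.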

Read-out in assay [11]: Interleukin-8 (IL8), CXCL8 (gene 3576)
The assay is described as follows: BSK_MyoF_IL8: BioMAP Diversity Plus: MyoF Assay for Interleukin-8 (IL8) Biomarker Activity (AID 2284261). The note with it: primary human lung fibroblasts. The method in brief:
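DMSO-normalised, upward-fitted IL-8 ELISA signal; human lung fibroblasts, 24 h chemical treatment.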

Read-out in a further assay: Decorin, DCN (gene 1634)
Nature of the assay: BSK_MyoF_Decorin: BioMAP Diversity Plus: MyoF Assay for Decorin Biomarker Activity (AID 2284265). The note with it: primary human lung fibroblasts. The method in brief:
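In this multiplexed fibroblast system, secreted or surface decorin is detected by ELISA one day after dosing, with increases scored against the DMSO vehicle.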

A short description of assay [12]: BSK_MyoF_SRB: Viability Assessment in the BioMAP Diversity Plus: MyoF Assay (AID 2284267).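 Further: total protein by SRB absorbance in parallel cultures as cytotoxicity measure; cells assessed 24 h after compound addition.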 Conditions: primary human lung fibroblasts. The method in brief:
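In this viability endpoint, fibroblasts from human lung are treated for 24 h, TCA-fixed, SRB-stained (0.1%) and read at 560 nm. Gain of signal relative to DMSO defines activity.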

Assay [13] can be described thus: TAMU_HCS_1.5hr_SingleDonor1434_Cytotoxicity: Cytotoxicity Assessment using High-content Screening (HCS) Fluorescent Imaging for the Texas A&M University (TAMU) 1.5-hr Human Induced Pluripotent Stem Cell (iPSC)-derived Cardiotoxicity Assay (AID 2284234; active means hit-call score of the fitted dose curve at least 0.9, where 1 is the maximum). An outline of the steps: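 Nuclear counts from Hoechst 33342 imaging define cytotoxicity here, with EC10 (10% cell-count loss relative to DMSO) as point of departure. iPSC cardiomyocytes received 0.2-100 uM test chemical in 0.5% DMSO for 1.5 h at 37 C.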

Turning to `O=C1CCCCCCCCCCCCCCO1`, the AC50 in [1] is 34.9 µM (active); in assay [2] it was 30.4 µM (active); in assay [3], 25.2 µM (active); in assay [4], 20 µM (active); in assay [5], 8.87 µM (active); in assay [6], 31.2 µM (active). In addition, the AC50 in assay [7] is 32.9 µM (active). The outcome in [8] is “inactive”; in assay [9], “inactive”; in [10], “inactive”; in [11], “inactive”; with Decorin, DCN (gene 1634) it was “inactive”; in assay [12] it was “inactive”.
Regarding `CC(=O)Nc1ccccc1O`, the outcome in [1], in assay [2], in [3], in assay [4], in [5] and in assay [6] was inactive. The outcome in [7] is “inactive”; in [8], “inactive”; in [9] it was “inactive”; in assay [10], “inactive”; in assay [11], “inactive”; in the assay with Decorin, DCN (gene 1634), “inactive”. For the same molecule, the outcome in assay [12] was inactive.
Regarding `CCCCC(CC)COCCC#N` (stereo not given), the result in [1], in assay [2], in [3], in [4], in [5] and in [6] was inactive. Besides, the outcome is “inactive” in assay [7]; “inactive” in assay [8]; “inactive” in assay [9]; “inactive” in [10]; “inactive” in assay [11]; “inactive” in the assay with Decorin, DCN (gene 1634). In addition, in assay [12], the outcome was inactive.
For the molecule `Cc1ccc2n[nH]nc2c1`, the result in [1], in assay [2], in [3], in assay [4], in assay [5] and in [6] was inactive. Further, the outcome is “inactive” in [7]; “inactive” in assay [8]; “inactive” in assay [9]; “inactive” in [10]; “inactive” in assay [11]; “inactive” with Decorin, DCN (gene 1634). In addition, the result in assay [12] was inactive.
Turning to `CCCCC/C=C/C=C/C=O`, the AC50 was 20.1 µM (active) in assay [1]; 27.4 µM (active) in [2]; 20 µM (active) in [3]; 34.9 µM (active) in assay [4]; 32.4 µM (active) in [5]; 30.7 µM (active) in assay [6]. Further, the AC50 in [7] is 31.4 µM (active); in [8], 36.8 µM (active); in assay [9], 10.5 µM (active); in [10] it was 29.4 µM (active); with Decorin, DCN (gene 1634) it was 20 µM (active); in [12], 32 µM (active). For the same molecule, in [11], the outcome was inactive.
Regarding `CCCCCCCCCCCCCCCCCC(=O)OCC(CC)CCCC` (stereo not given), the outcome in [1], in assay [2], in assay [3], in assay [4], in [5] and in assay [6] was inactive. The outcome was “inactive” in assay [7]; “inactive” in [8]; “inactive” in [9]; “inactive” in assay [10]; “inactive” in assay [11]; “inactive” with Decorin, DCN (gene 1634). Also, in [12], the result was inactive.
Turning to `CNC[C@H](O)c1cccc(O)c1`, the outcome in assay [1], in assay [2], in assay [3], in [4], in assay [5] and in assay [6] was inactive. Besides, the outcome in [7] is “inactive”; in assay [8], “inactive”; in [9] it was “inactive”; in assay [10], “inactive”; in [11] it was “inactive”; with Decorin, DCN (gene 1634) it was “inactive”. Moreover, the result in assay [12] was inactive.
Take `C#C[C@]1(O)CC[C@H]2[C@@H]3CCC4=Cc5oncc5C[C@]4(C)[C@H]3CC[C@@]21C`: the AC50 is 33.1 µM (active) in [1]; 24.4 µM (active) in [3]; 20 µM (active) in assay [4]; 25.3 µM (active) in assay [6]; 28.6 µM (active) in assay [7]; 30.8 µM (active) in assay [8]. In assay [10], the AC50 was 3.97 µM (active). For the same molecule, the outcome in assay [2] was “inactive”; in [5] it was “inactive”; in assay [9], “inactive”; in assay [11], “inactive”; in the assay with Decorin, DCN (gene 1634) it was “inactive”; in assay [12] it was “inactive”.
For `Cc1ccc(Nc2ccc(O)c3c2C(=O)c2ccccc2C3=O)cc1`, the result in [1], in assay [2], in [3], in assay [4], in [5] and in assay [6] was inactive. Further, the outcome in [7] was “inactive”; in [8], “inactive”; in [9], “inactive”; in assay [10], “inactive”; in assay [11], “inactive”; with Decorin, DCN (gene 1634) it was “inactive”. The result in [12] was inactive.
In the case of `c1ccc2c(c1)c1cccc3ccc4cccc2c4c31`, the result in [1], in assay [3], in [4], in assay [13], in assay [5] and in [7] was inactive. In addition, the outcome in [8] is “inactive”; in assay [11], “inactive”; with Decorin, DCN (gene 1634), “inactive”; in [12] it was “inactive”. Moreover, the AC50 in [2] was 2.63 µM (active); in assay [6], 20 µM (active); in [9] it was 0.0413 µM (active); in assay [10], 0.016 µM (active).
As to `CCc1c(C)cc(N)c(CC)c1N`, the result in [1], in assay [2], in assay [3], in assay [4], in assay [5] and in assay [6] was inactive. Further, the outcome in assay [7] was “inactive”; in assay [8], “inactive”; in [9] it was “inactive”; in assay [10], “inactive”; in assay [11] it was “inactive”; in the assay with Decorin, DCN (gene 1634) it was “inactive”. Moreover, in assay [12], the result was inactive.
`O=C1OC2(c3cc(Br)c(O)c(Br)c3Oc3c2cc(Br)c(O)c3Br)c2c(Cl)c(Cl)c(Cl)c(Cl)c21`: the outcome in [1], in assay [6] and in assay [7] was inactive. For the same molecule, the concentration at half-maximal activity (AC50) in assay [2] was 8.52 µM (active); in assay [3], 9.94 µM (active); in assay [4] it was 5.03 µM (active); in assay [5] it was 3.89 µM (active); in assay [8], 11.9 µM (active); in assay [9], 2.72 µM (active). The AC50 in assay [10] is 4.56 µM (active); in assay [11], 20 µM (active); in the assay with Decorin, DCN (gene 1634) it was 13.2 µM (active); in assay [12], 9.73 µM (active).
Take `Cc1ccc(O)c(C(C)(C)C)c1`: the outcome in assay [1], in [2], in assay [3], in assay [6], in assay [7] and in assay [9] was inactive. The outcome was “inactive” in assay [11] and “inactive” in the assay with Decorin, DCN (gene 1634). In addition, the AC50 in [4] was 34.4 µM (active); in assay [5], 35.4 µM (active); in assay [8], 36.1 µM (active); in assay [10], 31.6 µM (active); in [12], 34.3 µM (active).

In general, AC50 refers to the concentration at which the activity in the assay is half-maximal.
